VDR inhibitor = inhibitors of human vitamin D receptor. AID 504847. P11473. VDR-SRC2-3 peptide fluorescence polarization, 2 h. hit rate 0.93% among 400,000. Potency, µM, for inactives: max response, negative = inhibition, usual class: inhibitors
Target sequence (P11473 whole entry, looked up): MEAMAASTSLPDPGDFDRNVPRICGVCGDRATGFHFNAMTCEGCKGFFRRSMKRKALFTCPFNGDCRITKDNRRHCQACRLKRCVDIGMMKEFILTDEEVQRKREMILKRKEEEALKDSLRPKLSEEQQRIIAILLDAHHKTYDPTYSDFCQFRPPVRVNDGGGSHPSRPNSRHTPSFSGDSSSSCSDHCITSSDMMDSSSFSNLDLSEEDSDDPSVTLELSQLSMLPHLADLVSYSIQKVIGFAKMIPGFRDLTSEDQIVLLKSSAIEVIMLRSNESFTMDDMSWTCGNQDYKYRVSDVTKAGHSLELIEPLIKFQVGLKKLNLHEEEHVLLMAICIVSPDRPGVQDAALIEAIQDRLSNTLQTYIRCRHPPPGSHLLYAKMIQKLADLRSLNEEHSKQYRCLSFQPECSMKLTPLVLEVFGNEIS
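Fluorescence polarization assay of small-molecule disruption of VDR binding to coregulator peptide SRC2-3. Compounds and controls pin-transferred, then read after 2 h incubation at ambient room temperature.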
PLK1 PBD block = inhibitors of human PLK1 polo-box domain binding; P53350; Plk1 PBD binding of FITC phosphopeptide, fluorescence polarization; Potency, µM, for inactives: max response, negative = inhibition, usual class: inhibitors; hit rate 2.8% among 360,000; further: series mostly up to about 57 µM; nearly all actives have a fitted effect of over 65% in size
12-LOX inh = blocks human arachidonate 12S-lipoxygenase; P18054; purified 12hLO, xylenol orange hydroperoxide absorbance; Potency, µM (highest dose often 108 µM), inactives show at the highest dose activity change, negative = inhibition, actives largely listed as inhibitors; hit rate 1.1% among 580,000; AID 1671190
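Purified human 12hLO at 150 nM in 25 mM Hepes, 0.01% Triton X-100, pH 7.0, preincubated 15 min at room temperature with compound. Reaction started with 40 uM arachidonic acid, 30 min at room temperature. Hydroperoxide measured by Fe-xylenol orange, 573/405 nm absorbance ratio.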
Sfp PPTase inh = inhibitors of Bacillus subtilis Sfp phosphopantetheinyl transferase; Q9F4F7; Biochemical Sfp PPTase activity, qHTS; Potency, µM, inactives show largest response in the series, negative = inhibition, hits mostly inhibitors; hit rate 3.5% among 310,000; AID 1490;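 further: the enzyme is Sfp with the accession as filed and its product quenches rhodamine fluorescence; 0% = enzyme reaction without inhibitor and -100% = no enzyme wells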
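With Hepes-Na pH 7.6 buffer containing 10 mM MgCl2, Sfp (15 nM) modified BHQ-2-YbbR (12.5 uM) using rhodamine-CoA (5 uM). Two reads 30 minutes apart at 525/598 nm yielded each well's rate.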
Numbers without * were called inactive; ? = inconclusive; . = no result given; [ ] = another dose, or the depositor's remark. An excerpt weighted towards active compounds, which were near 4.2% of everything screened. The call rests on the fitted dose curve; in most records, active means well fitted curve in the direction sought with a large enough effect; inconclusive means small, poorly fitted or top-dose-only effect, or another doubt; inactive means no such curve, though single readings can be large; an effect the other way counts as inactive or inconclusive. Unless noted, on the % scale 0 is the no-effect control and ±100 the full control effect; potency means the concentration at half of the fitted maximal effect.

SMILES	VDR inhibitor	PLK1 PBD block	12-LOX inh	Sfp PPTase inh
CCCC(=O)Nc1cc(S(=O)(=O)N2CCOCC2)ccc1N1CCCCC1	89µM*	24µM*	-10%	.
CC(=O)Nc1cccc(OCc2ccc([N+](=O)[O-])cc2)c1	.	2%	-18%	.
O=C1NCc2ccccc2CC12CCN(Cc1ccc(Cl)cc1)C2 (stereo not given)	.	.	22µM*	.
Cc1cccc(NC(=O)CN2CCN(C(=O)CCNS(=O)(=O)c3ccc(F)cc3)CC2)c1C	.	.	5%	.
COCCCNc1oc(-c2ccc(S(=O)(=O)N3CCOCC3)cc2)nc1C#N	.	.	-1%	.
CCOC(=O)CSc1c(-c2ccccc2)c2cc(Cl)ccc2[nH]c1=O	-17%	-28%	-21%	-24%
O=C(/C=C/Sc1ccccc1)c1ccc(Cl)cc1	56µM*	-16%	1%	-7%
Cc1ccc(C(=O)CC(=O)c2ccccc2)cc1	-23%	-7%	3%	7%
O=C1c2ccccc2C(=O)N1CCCCc1cn(C[C@H]2CC[C@@H]([C@@H]3CC[C@H](Cn4cc(CCCCN5C(=O)c6ccccc6C5=O)nn4)O3)O2)nn1	-8%	1%	-25%	.
c1ccc(OCCNC2CCCC2)cc1	.	.	-19%	.
O=C(c1ccccc1)N1CCn2c1nc1ccccc12	?	27µM*	1%	2%
CC(=O)Nc1ccc(S(=O)(=O)NNC(=S)NCC2CCCO2)cc1 (stereo not given)	-2%	-4%	?	56µM*
C[C@@H]1CC=C[C@H]2[C@H]1C(=O)N(Cc1ccccc1)[C@H]2c1ccc2ccccc2c1Br	-30%	24µM*	?	-13%
N#CC12CCCCC1CC1CCCCC1(C#N)N2N (stereo not given)	?	17%	?	79µM*
O=C(COC(=O)C1CCC(=O)N1)Nc1ccccc1Br (stereo not given)	22µM*	21µM*	13%	23%
CCc1cccc(NC(=O)Nc2cccs2)c1	-3%	-20%	253%	32µM*
Cc1ccc(-c2ccc(C(=O)O)o2)cc1Cl	-3%	-3%	1%	-5%
O=C(O)c1ccccc1CSc1nnc2c(n1)[nH]c1ccccc12	-4%	?	?	56µM*
CN(C)c1nc(-c2ccccn2)nnc1-c1ccccc1	-4%	1%	15%[57.4 µM]	79µM*
COCCN1C(=O)c2ccccc2C(C(=O)Nc2nc(C(=O)OC)c(C(C)C)s2)C12CCCC2 (stereo not given)	.	.	13%	.
O=C(O)c1ccccc1-c1ccccc1	.	.	7%	.
O=C(O)CSCc1nc2cccnc2n1C1CCCCC1	22%	-10%	5%	4%
Cc1cnc(C(=O)OCc2ccc(Cl)cc2Cl)cn1	.	.	-50%	.
O=C(Nc1ccc(NC(=S)NC(=O)c2ccco2)cc1)c1ccc(Br)cc1	.	-5%	-19%	.
O=C1Nc2ccc(S(=O)(=O)N(CCO)CCO)c3cccc1c23	-30%	21µM*	?	15%
SMILES	VDR inhibitor	PLK1 PBD block	12-LOX inh	Sfp PPTase inh
Cc1cc(Cl)ccc1-n1c(-c2cccnc2)n[nH]c1=S	2%	-12%	-18%	18µM*
Cc1cc2nc(-c3ccc(SCc4ccc(C(=O)O)cc4)nc3)[nH]c2cc1C	1%	19µM*	-9%	22µM*
CC(C)N1CCC1(C)C(=O)Nc1cc(-c2ccccc2)nn1C (stereo not given)	.	-2%	13%	.
CCCc1nnc(SCc2ccc(OC)cc2)n1N	25µM*	21µM*	0%	13%
COc1ccc(C2=CSC(/N=C/c3ccc(F)cc3)=NN2)cc1	-83%	-27%	?	28µM*
CC1(C)CC(=O)C2=C(C1)OC(N)=C(C#N)C2C#Cc1ccccc1 (stereo not given)	45µM*	11µM*	?	?
CC1(C)Cc2c(C#N)c(NC3CCCCC3)nc(-c3ccco3)c2CO1	.	.	.	3.5µM*
Cc1ccc(S(=O)(=O)NC(Cc2ccccc2)C(=O)NN)cc1 (stereo not given)	-12%	-11%	54%	3%
Cc1cc(C)n(-c2nc(Nc3ccccc3)nc(-n3nc(C)cc3C)n2)n1	2%	-7%	12%	8%
CCOC(=O)c1cnc2c(Cl)c(Cl)ccc2c1NCCN1CCOCC1	-11%	-11%	16%	1%
Nc1nc(C(=O)N2CCOCC2)nn1S(=O)(=O)c1ccc(Cl)cc1	?	27µM*	?	8%
O=c1[nH]c(N2CCCCC2)nc2ncn(Cc3ccccc3)c12	?	27µM*	15%	15%
CN(C)CCCNC(=O)N1c2ccccc2C=Cc2ccccc21	?	27µM*	12%	10%
COc1ccccc1Oc1ncccc1CNC(=O)c1ccc(C)nc1	.	.	32%	.

Bioassay records as filed in PubChem BioAssay.
